Each structure is given as a SMILES string. Where “and” joins values, the source holds several entries; their conditions need not be identical. Equal entries are not always repeated. Records with an inconclusive call do not appear. More than one record can exist for a structure, and the calls need not agree. Calls of active or inactive are those of the source. Rule for the calls: active = hit-call score of the fitted dose curve at least 0.9, where 1 is the maximum; inconclusive = response in the unintended direction; inactive = score below 0.9.

Sequence of zebrafish Estrogen Receptor (ER1), esr1 (gene 259252) (P57717 whole entry, looked up): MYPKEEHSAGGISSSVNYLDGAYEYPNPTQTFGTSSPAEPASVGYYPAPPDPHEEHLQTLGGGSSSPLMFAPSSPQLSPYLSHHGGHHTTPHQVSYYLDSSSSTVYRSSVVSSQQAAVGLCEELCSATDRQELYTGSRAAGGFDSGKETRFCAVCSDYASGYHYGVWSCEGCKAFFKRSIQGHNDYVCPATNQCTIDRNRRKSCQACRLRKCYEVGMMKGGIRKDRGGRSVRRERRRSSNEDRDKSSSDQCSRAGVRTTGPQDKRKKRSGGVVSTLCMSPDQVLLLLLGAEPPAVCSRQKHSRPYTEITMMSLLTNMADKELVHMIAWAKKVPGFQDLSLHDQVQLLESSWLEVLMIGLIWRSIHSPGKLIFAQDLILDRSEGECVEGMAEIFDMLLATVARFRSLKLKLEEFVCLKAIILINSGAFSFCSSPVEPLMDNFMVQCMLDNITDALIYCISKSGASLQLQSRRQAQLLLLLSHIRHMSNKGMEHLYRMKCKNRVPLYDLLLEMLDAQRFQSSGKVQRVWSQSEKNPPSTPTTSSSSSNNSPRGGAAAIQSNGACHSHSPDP

This assay concerns the target zebrafish Estrogen Receptor (ER1), esr1 (gene 259252) (UniProt P57717). Kind of assay: ATG_zfER1_XSP2: Attagene TRANS-FACTORIAL Multi-Species (XSP2) HepG2 Assay for zebrafish Estrogen Receptor (ER1) (AID 2283816). The method, then: ATG_XSP2_multi-species_TRANS is a cell-based, multiplexed assay created by modifying the existing Attagene TRANS-FACTORIAL system to include a panel of nuclear receptors from some or all the following species: human (Homo sapiens), mouse (Mus musculus), frog (Xenopus laevis), zebrafish (Danio rerio), chicken (Gallus gallus), and turtle (Chrysemys picta). The ECOTOX-FACTORIAL format uses HepG2, a human liver cell line, with measurements taken at 24 hours after chemical dosing in a 24-well plate. Xsp2 included 3 nM 6-alpha-fluorotestosterone and 1.5 nM norgestrel to stimulate the androgen receptor.ATG_zfER1_XSP2 is one of 29 assay components measured or calculated from the ATG_XSP2_multi-species_TRANS assay. It is designed to make measurements of mRNA induction, a form of inducible reporter, as detected with fluorescence intensity signals by Reverse transcription polymerase chain reaction (RT-PCR) and Capillary electrophoresis technology.The assay endpoint ATG_zfER1_XSP2 was analyzed in the positive analysis fitting direction relative to DMSO as the negative control and baseline of activity. Using a type of inducible reporter, measures of mRNA for gain-of-signal activity can be used to understand the reporter gene at the transcription factor-level as they relate to the gene ER. Furthermore, this assay endpoint can be referred to as a primary readout, because this assay has produced multiple assay endpoints where this one serves a reporter gene function. To generalize the intended target to other relatable targets, this assay endpoint is annotated to the nuclear receptor intended target family, where the subfamily is steroidal.
Human liver HepG2 cells are transiently transfected with multiple reporter transcription units (MRTUs) in 6-well plates using FuGene 6 reagent (Roche; 3 ml FuGene/1 mg DNA). The MRTU constructs are regulated by a cis-regulating element (promoter). […] A major difference between the CIS and TRANS system is that in CIS activities of endogenous TFs are measured, whereas the TRANS assay evaluates changes in activities of exogenous, chimeric NR-Gal4 proteins. […] At the end of 24 hour incubation, total RNA was isolated using TriZol reagent (Invitrogen). The isolated RNA is then reverse-transcribed using oligo(dT) primer and Mo-MLV reverse transcriptase (Invitrogen) with DNAse I (Ambion) treatment for 30 min. The one-tenth of the produced cDNA was amplified by PCR using Taq DNA polymerase (Invitrogen) and two reporter sequence-specific primers. The PCR products were fluorescently labeled by primer extension with 6-arboxyfluorescein (6-FAM) 5'-labeled reporter sequence-specific primer (2 min at 95 C, 20 s at 68 C and 10 min at 72 C) and these products were digested with 5U of HpaI (New England Biolabs) for 2h at 37 C. The fragments were purified using Qiaquick PCR columns (Qiagen), analyzed on an ABI 3130xL genetic analyzer (Applied Biosystems) with peak positions identified by using a set of X-rhodamine (ROX)-labeled MapMarker1000 molecular weight standards (BioVentures). The raw capillary electrophoresis data was processed using Attagraph software (Attagene).
Broadly, the AC50 is the concentration giving half of the maximal activity seen. Consider `Clc1ccc(C(c2ccccc2Cl)C(Cl)Cl)cc1` (stereo not given), for which the concentration at half-maximal activity (AC50) was 4.61 µM (active) and 12.7 µM (active).
The same measure, in the same setting: as for `O=c1c(O)c(-c2ccc(O)cc2)oc2cc(O)cc(O)c12`, the figure is 1.68 µM (active) and 954 nM (active).
Regarding `BrCc1cccc(Oc2ccccc2)c1`, the AC50 was 100 µM (active) and the call was inactive.
For the compound `Oc1ccc2cc(SSc3ccc4cc(O)ccc4c3)ccc2c1`, the result was inactive and the concentration at half-maximal activity (AC50) was 2.96 µM (active).
Turning to `OCc1cccc(Oc2ccccc2)c1`, the half-maximal activity concentration (AC50) was 37.7 µM (active) and the outcome was inactive.
As for `Cc1cc(=O)oc2cc(N(C)C)ccc12`, the compound was classed as inactive.
Turning to `CCCCC(CC)COC(=O)c1ccc(O)cc1` (stereo not given), the AC50 was 52.2 µM (active).

Source of the values: PubChem BioAssay (EPA / NIEHS).
